Screening data (PubChem)
Hits are enriched below; roughly 3.9% of the tested compounds scored in any of these assays.
ATXN2 expr inh – ATXN2 expression inhibition; 360,000 tested, 0.72% active; HEK-293 ATXN2-luciferase reporter, luminescence, 24 h; Potency, µM (doses to about 57 µM), hits mostly inhibitors; AID 1745845; further: nearly all actives have a fitted effect of over 55% in size
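qHTS (up to 57 uM final) was run with 24 h compound exposure of reporter cells at 37 °C. Each well was multiplexed: SteadyGlo luminescence measured ATXN2-luciferase expression after a fluorogenic Gly-Phe-AFC viability readout (25 uM final).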
TGFb inhibitor – TGF-b pathway inhibition; 410,000 tested, 1.2% active; AID 588855; Potency, µM (highest dose often 46.1 µM), most hits filed as inhibitors; HepG2 CAGA-GFP TGF-b/SMAD3 reporter, GFP fluorescence, 18 h; TGF-beta stimulated, 500 pg/mL final; further: nearly all actives have a fitted effect of over 65% in size
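Per well, imaged GFP fluorescence of HEPG2 CAGA-GFP cells gives the signal; cells get compound, then TGF-beta (500 pg/mL final), 18 h at 37 degrees C; %Activity versus -TGF-beta and +DMSO controls.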
HepG2 viability – counter-screen for TGF-b inhibitors: cytotoxicity in HepG2 cells; Potency, µM (highest dose often 46.1 µM), hits mostly cytotoxic; HepG2 CAGA-GFP viability, ATP luminescence, 18 h; AID 588856; 410,000 tested, 0.76% active
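HepG2 CAGA-GFP cells (1000/well, DMEM with 1% FBS) received compound, then TGF-beta at 500 pg/mL final, and were incubated 18 hours at 37 degrees C. Viability was read by CellTiter-Glo luminescence. Media-only wells were set as complete cell-killing and DMSO as no toxicity.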
HT1080 IDH1KD tx – kills HT-1080 cells with IDH1 knockdown | HT-1080 IDH1 knockdown viability, ATP luminescence, 48 h | 360,000 tested, 2% active | AID 686971 | Potency, µM (titrated, usually from 46.1 µM), actives largely listed as cytotoxic
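After a 2 h attachment period, IDH1KD HT-1080 cells took pin-transferred compound for 48 h at 37 °C; ATP-based luminescence after 10 min room-temperature reagent incubation reported viability.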
S2 tox – cell viability loss in ATXN counter-screen. S2 cells (HEK-293 line with an ATXN2-luciferase reporter) viability, CellTiter-Fluor protease fluorescence, 24 h. Potency, µM (highest dose often 56.7 µM), actives largely listed as cytotoxic. 400,000 tested, 0.49% active. AID 651635; further: nearly all actives have a fitted effect of over 40% in size
HT1080-NT tox – kills 2HG-producing HT-1080-NT fibrosarcoma cells. Potency, µM (top dose mostly 46.1 µM), hits mostly cytotoxic. HT-1080-NT fibrosarcoma viability, CellTiter-Glo ATP luminescence, 48 h. AID 686970. 360,000 tested, 1.6% active;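 further: NT is the 2HG producing partner of a matched IDH1 knockdown line; nearly all actives have a fitted effect of over 55% in size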
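Toxicity toward the 2HG-producing NT line was scored as %Activity, normalised to DMSO and no-cell wells, from CellTiter-Glo luminescence after 48 hours' treatment.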
Numbers stand for hits; . = inactive; ? = inconclusive; / = no result given; [ ] = remark or other dose. The call rests on the fitted dose curve; in most records, active means well fitted curve in the direction sought with a large enough effect; inconclusive means small, poorly fitted or top-dose-only effect, or another doubt; inactive means no such curve, though single readings can be large; an effect the other way counts as inactive or inconclusive.

SMILES	ATXN2 expr inh	TGFb inhibitor	HepG2 viability	HT1080 IDH1KD tx	S2 tox	HT1080-NT tox
O=C(CCl)Nc1cccc(S(=O)(=O)NC2=NCCC2)c1	/	11µM	14µM	16µM	/	18µM
CCCOc1ccc(C2=NC(c3ccc(F)cc3)=Nc3ccc(OC)cc3N2)cc1	.	?	.	/	.	/
COc1ccc(-c2ccnc(-n3ncc(C(=O)NC(C)(C)CO)c3C3CC3)n2)cc1F	/	/	/	/	.	/
C(#Cc1ccccc1)C[N+]1(CC#Cc2ccccc2)CCCCC1	.[11.3 µM]	.	.	?	?	?
CCOC(=O)CSc1nnc2n(-c3ccccc3)c(=O)c3c4c(sc3n12)CC(C(C)(C)C)CC4 (stereo unspecified)	?	?	11µM	/	/	/
NC(=S)N/N=C/c1ccc(/C=N/NC(N)=S)cc1	/	.	.	.	.	.
CC1CCN(CC(O)Cn2c3ccccc3c3ccccc32)CC1 (stereo unspecified)	.	.	.	.	.	.
O=[N+]([O-])c1ccc(-n2nnnc2-c2ccccc2)c([N+](=O)[O-])c1	?	10µM	16µM	?	?	?
O=c1c2c3nc4ccccc4nc3n(/N=C/c3ccccn3)c2ncn1-c1ccccc1	?	.	.	?	.	5.8µM
CCCNC(=O)CSc1nc2nc(C)c(Cc3ccccc3Cl)c(C)n2n1	.	.	.	/	.	/
O=C(CNc1ccccc1)N/N=C/c1c(O)ccc2ccccc12	7.08µM	?	.	11.6µM	.	10.3µM
Cc1ccc(N2C(=O)CS(=O)(=O)C23C(=O)N(C)c2ccccc23)cc1F (stereo unspecified)	.	.	.	/	.	/
CCCCN1/C(=C/c2ccc3ccccc3[n+]2CC)Sc2ccccc21	?	.	.	15µM	16µM	?
C=C(CN(C)C)C(=O)c1cc(C)ccc1C	11µM	2.5µM	.	4.6µM	11µM	?
C/C(=N\O)c1ccc(OCC(=O)N2CCCCC2)cc1	.	/	/	/	?	/
COc1cccc(CNC(=O)CN(c2ccc(C(C)C)cc2)S(=O)(=O)c2c(C)n[nH]c2C)c1	?	15.8µM	.	/	?	/
COc1cc(CN2CCN(S(=O)(=O)c3ccccc3)CC2)cc(OC)c1OC	/	.	.	.	?	.
CC(C)(C)c1ccc(OCc2nnc(-c3ccccc3)o2)cc1	.	?	.	/	.	/
COc1ccccc1NC(=O)N(Cc1ccc2c(c1)OCO2)Cc1nc2ccccc2c(=O)[nH]1	.	.	.	.	.	.
CC(C)C[C@H]1CN([C@@H](CC(C)C)CN2CCCC2CN2C(=S)NC[C@@H]2Cc2ccccc2)C(=S)N1CC1CCCCC1 (stereo partly specified)	.	/	/	16µM	.	.
Cc1cc2ccccn2c1C(=O)c1ccccc1F	.	.	.	?	.	14.6µM
CC1(C)N=C(N)N=C(N)N1c1ccc(Oc2ccc(Cl)cc2)c(Cl)c1	?	?	.	1.3µM	?	2.31µM
Cc1ccc(Cl)cc1NC(=O)c1cnn2c1NC(c1ccco1)CC2C(F)(F)F (stereo unspecified)	.	.	.	.	.	.
CCc1nc2ccc(C(=O)N3CCN(S(=O)(=O)CC)CC3)cn2c1N(CCC(C)C)CCN(C)C	.	.	.	.	.	.
Cc1cccc(CN2CCC(C(=O)Nc3ccc(Oc4cccnc4)cc3)CC2)c1	.	?	11µM	.	.	.
SMILES	ATXN2 expr inh	TGFb inhibitor	HepG2 viability	HT1080 IDH1KD tx	S2 tox	HT1080-NT tox
NC(=O)c1ccccc1NC(=O)CSc1nc2ccccc2c(=O)[nH]1	.	.	.	?	.	13µM
Cc1cc(C)cc(N2CC(O)=C(c3nc4ccccc4c(=O)[nH]3)C2=N)c1	.	.	.	.	.	.
COc1ccc(-c2ccc(NC(=O)c3ccco3)cc2)nn1	?	.	5.01µM	20.6µM	.	18.4µM
CCOc1ccccc1N1CCN(C(=O)C2c3ccccc3Oc3ccccc32)CC1	.	?	.	18µM	.	?
Cc1cccc(C(=O)N2CCCC(Nc3ccc(F)c(F)c3)C2)n1 (stereo unspecified)	.	.	7.1µM	.	.	.
Nc1c(I)cc(I)c(C(=O)N(CCC(=O)O)c2ccccc2)c1I	.	/	/	/	.	/
CCS(=O)(=O)CCSc1nc2ccccc2o1	.	.	.	.	.	.
